# Results filed as inconclusive are left out. Active and inactive are the calls of the source. Calls follow the shape of the full dose curve.
# Test: Confirmatory qHTS for VERO E6 Cytotoxicity Assay: Counterscreen for SARS-CoV-2 CPE Assay (AID 1508605); also: nearly all actives have a fitted effect of over 60% in size
# Conditions: cell viability luminescence; series mostly up to 20 µM
# Potency is read from the fitted curve at half-maximal effect.
row,SMILES,Potency
1,Cc1cc2cc(Oc3ccnc(Nc4cccc(CS(=O)(=O)NCCN(C)C)c4)n3)ccc2[nH]1,11.2 µM (active)
2,O=C1Nc2nc(-c3c(O)cccc3OCC3CC3)cc([C@@H]3CCCNC3)c2CO1,inactive
3,c1ccc(-c2ccc(CNc3nc(-c4ccccn4)nnc3-c3ccccc3)cc2)cc1,0.501 µM (active)
4,Nc1nc(Nc2ccc3c(c2)CC[C@@H](N2CCCC2)CC3)nn1-c1cc2c(nn1)-c1ccccc1CCC2,10 µM (active)
5,Cc1nc(C)c(CN2CCN(C(c3ccc(F)cc3)c3ccc(F)cc3)CC2)nc1C,inactive
6,CNC(=O)c1ccc2c(C(=Nc3cccc(CN(C)C)c3)c3ccccc3)c(O)[nH]c2c1,inactive
7,C=CC(=O)N[C@H]1CCOC[C@H]1Nc1ncc2cc(-c3c(Cl)c(OC)cc(OC)c3Cl)ccc2n1,inactive
8,Nc1nc(OC(c2ccc(-c3cccc(F)c3)cc2)C(F)(F)F)cc(-c2ccc(C[C@H](N)C(=O)O)cc2)n1 (some centres not stated),inactive
9,c1ccc2c(-c3cnn4cc(-c5ccc(OCCN6CCOCC6)cc5)cnc34)ccnc2c1,inactive
10,COCCNCc1ccc(-c2cc3nccc(Oc4ccc(NC(=O)C5(C(=O)Nc6ccc(F)cc6)CC5)cc4F)c3s2)nc1,5.01 µM (active)
11,C/C(=N\NC(=O)c1cccc(S(=O)(=O)N2CCOCC2)c1)c1cc(Cl)ccc1O,1 µM (active)
12,O=C1NC(=O)/C(=C\c2ccc(-c3ccc(F)cc3)o2)S1,inactive
13,COC(=O)[C@]1(C)CC[C@]2(C)CC[C@]3(C)C4=CC=C5C(=CC(=O)C(O)=C5C)[C@]4(C)CC[C@@]3(C)[C@@H]2C1,1.01 µM (active)
14,Cn1cc(-c2ccc(-c3cncc(Cl)c3N3CCC4(CCNC4=O)CC3)cc2)cn1,inactive

# Test: Confirmatory qHTS for activators (rescue) of SARS-CoV-2 Cytopathic Effect (CPE) (AID 1508606); also: nearly all actives have a fitted effect of over 70% in size
# Conditions: Vero E6 SARS-CoV-2 CPE rescue, viability luminescence; series mostly up to 20 µM
row,SMILES,Potency
1,CC(=O)O[C@@H]1C[C@H](O)[C@@]23CO[C@H](O)[C@]1(C)C2C[C@@H](O)[C@]1(C)C3C(=O)[C@H](OC(C)=O)[C@@]2(C)[C@H](c3ccoc3)C[C@H]3O[C@]321 (some centres not stated),1.06 µM (active)
2,Cc1cc2cc(Oc3ccnc(Nc4cccc(CS(=O)(=O)NCCN(C)C)c4)n3)ccc2[nH]1,inactive
3,Nc1nc2c(c(N3CC[C@@H](N)C3)n1)CCCc1ccccc1-2,10 µM (active)
4,O=C1Nc2nc(-c3c(O)cccc3OCC3CC3)cc([C@@H]3CCCNC3)c2CO1,11.2 µM (active)
5,O=C(O)c1ccc(CCCc2ccc(OCCc3ccc(F)cc3)cc2)o1,inactive
6,Cc1cc(CN)cc(C)c1NC(=O)c1ccc(-c2cc(Cl)ccc2Cl)o1,7.94 µM (active)
7,c1ccc(-c2cc(CCC3CCNCC3)c3ccccc3n2)cc1,inactive
8,CN(C)C(=O)NC1(c2ccccc2)CCN(CCC[C@]2(c3ccc(Cl)c(Cl)c3)CCCN(C(=O)c3ccccc3)C2)CC1,inactive
9,C(=N\Nc1nc(Nc2ccccc2)nc(N2CCOCC2)n1)/c1c[nH]c2ccccc12,0.0898 µM (active)
10,Cc1nc(Nc2cnn(C3CCNCC3)c2)nc2c1N(C)C(=O)c1cc3ccccc3cc1N2C,10 µM (active)
11,CC(=O)O/N=C1\C(=O)N(Cc2cc(Cl)ccc2Cl)c2ccc(Cl)cc21,7.94 µM (active)
12,COc1cc2ncnc(Sc3nnc(C)s3)c2cc1OC,3.98 µM (active)
13,O=C(O)/C=C/c1ccc(-c2ccc(O)c(C34CC5CC(CC(C5)C3)C4)c2)cc1,inactive
14,COc1ccc(S(=O)(=O)N(CCO)c2ccccc2CN(C)C/C=C/c2ccc(Cl)cc2)cc1,10 µM (active)
15,COc1ccc2cc(-c3cc(-c4cc(Cl)cc(Cl)c4)nn3C(C)c3ccc(C(=O)NCCC(=O)O)cc3)ccc2c1 (configuration not stated),inactive
16,C/C=C(\C)C(=O)O[C@H]1C=C(CO)C(=O)[C@H](OC(C)=O)[C@H]1C(C)C,inactive
17,COc1cc(N2CCN(C)CC2)ccc1Nc1nccc(-c2cn(C)c3cnccc23)n1,8.91 µM (active)
18,CC(C)c1ccc(NC(=O)C(c2ccccc2)N(C)C(=O)Cc2c[nH]c3ccccc23)cc1 (configuration not stated),3.55 µM (active)
19,COc1ccc(CNC(=O)Nc2ncc([N+](=O)[O-])s2)cc1,7.94 µM (active)
20,O=S(=O)(NCC1CC1)c1ccc(Nc2nccc(N3CCCc4cc(O)ccc43)n2)cc1,0.794 µM (active)
21,C[C@H]1CC[C@@]2(OC1)O[C@H]1CC3[C@@H]4CC[C@@H]5C[C@@H](O[C@@H]6O[C@H](CO)[C@@H](O[C@@H]7O[C@@H](C)[C@H](O)[C@@H](O)[C@H]7O)[C@H](O)[C@H]6O[C@@H]6O[C@H](CO)[C@@H](O)[C@H](O)[C@H]6O)CC[C@]5(C)C4CC[C@]3(C)[C@H]1[C@@H]2C (some centres not stated),inactive
22,CN(CCCNC(=O)c1ccc2nc3c(c(Cl)c2c1)CCCC3)Cc1ccccc1,7.08 µM (active)
23,CC(C)(O)CNc1ncc(-c2ccnc(Nc3ccncc3)n2)c(CC2CC2)n1,1.12 µM (active)
24,Cc1cc(C)cc(-c2cnc3cc(Cl)c(-c4cccc(O)c4)cc3c2OCCCN)c1,inactive
25,O=S(=O)(c1cccc2ccccc12)n1ccc2ccc(N3CCN4CCCC4C3)cc21 (configuration not stated),11.2 µM (active)
26,C[C@@H]1C[C@H](N)C[C@H](c2ccncc2NC(=O)c2ccc(F)c(-c3c(F)cccc3F)n2)C1,8.91 µM (active)
27,CC1(C)CCC(C)(C)c2cc(C#Cc3ccc(C(=O)O)cc3)ccc21,inactive
28,CC(C)C[C@H](NC(=O)[C@H](Cc1ccccc1)NC(=O)OCc1ccccc1)C(=O)C=O,8.91 µM (active)

# From PubChem BioAssay (NCATS)
